In PubChem BioAssay AID686979 (National Center for Advancing Translational Sciences (NCATS), 2013):
“And” between values parts separate entries of the source, which are not always exact repeats. Equal entries are not always repeated. Out of some 420,000 compounds screened, about 50,000 (12%) were called active. Not shown: some 26% with an inconclusive outcome. Calls come from the whole dose curve; as a rule, active = well fitted inhibition curve with a large enough effect; inconclusive = small, poorly fitted or top-dose-only effect; inactive = flat fitted curve, though single readings scatter. The full list was thinned out, with actives kept by preference.

test: qHTS for Inhibitors of human tyrosyl-DNA phosphodiesterase 1 (TDP1): qHTS in cells in presence of CPT; details: chicken DT40 Tdp1-/-;hTDP1 cells + 20 nM CPT, ATP luminescence, 48 h; series mostly up to 46.2 µM; activity change, negative = growth inhibition: at the top concentration; note: nearly all actives have a fitted effect of over 55% in size
Procedure, shortened: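 Cell growth measured by CellTiter-Glo luminescence after a minimum 48 h, 37 C compound exposure with 20 nM CPT in Tdp1-knockout DT40 cells stably expressing hTDP1, seeded 400/well; qHTS titration format.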
% is set by controls: 0 for no effect and ±100 for the full control effect; potency is the fitted concentration of half-maximal effect.

Row | Structure (SMILES) | activity change, negative = growth inhibition | Potency
1 | CCOc1cccc2c1OC1(CCCCC1)N1N=C(c3cccnc3)CC21 (centres undefined) | -25.9% (inactive) | 
2 | Cc1ccc(CCNC(=O)CN2C(=O)CSc3ccc(S(=O)(=O)N4CCOCC4)cc32)cc1 | -30.8% (inactive) | 
3 | COC(=O)Cn1cnc2scc(-c3ccc(C)c(C)c3)c2c1=O | 7.8% (inactive) | 
4 | CC(C)N(C(=O)Cn1cc(S(=O)(=O)CC(=O)N2CCOCC2)c2ccccc21)C(C)C | -12.8% (inactive) | 
5 | Cc1cccc(NC(=O)Cn2cc(C(=O)c3ccco3)c3ccccc32)c1 |  | 18.4 µM (active)
6 | C[C@H]1CN([C@@H](C)CO)C(=O)CCCn2cc(nn2)CO[C@@H]1CN(C)S(=O)(=O)c1cccs1 | -15.7% (inactive) | 
7 | O=C(Nc1ccc2nc3n(c(=O)c2c1)CCCC3)c1ccc(Cl)nc1 | -13.5% (inactive) | 
8 | COCCNC(=O)C1CCN(C(=O)C2CC(=O)N(c3ccc(C)cc3)C2)CC1 (centres undefined) | 10.4% (inactive) | 
9 | CN(Cc1ccccc1)c1ccc(/C=C/c2ccnc3ccccc23)cc1 |  | 12.6 µM (active)
10 | CCOc1ccc(NS(=O)(=O)c2ccc(C)c(C(N)=O)c2)cc1 |  | 20.6 µM (active)
11 | Cc1ccc(C)c(NC(=O)COC(=O)CSc2ccccc2)c1 | 1.12% (inactive) | 
12 | CCN(CC)c1ccc2oc(=O)c(C)nc2c1 |  | 5.17 µM (active)
13 | CC(C)(CNC(=O)CNC(=O)C1CCCCC1)N1CCOCC1 | 13% (inactive) | 
14 | O=[N+]([O-])c1ccc(F)cc1Oc1nc(-c2cccnc2)nc2ccccc12 |  | 18.4 µM (active)
15 | COc1ccc(-n2ccn(CC(=O)Nc3ccc(C)c(C)c3)c(=O)c2=O)cc1OC | -3.68% (inactive) | 
16 | CN1CCN(C(=O)c2ccc(-c3ccc(Br)cc3)o2)CC1 | -29.6% (inactive) | 
17 | COc1ccc(-n2c(Cc3cccn3C)nnc2SCC(=O)Nc2cc(C)cc(C)c2)cc1 | 2.23% (inactive) | 
18 | CCOC(=O)N1CCN(Cc2ccc3c(c2)CN(C(=O)c2cccc(-n4cccn4)c2)CCO3)CC1 | -11.3% [at 9.04 µM] (inactive) | 
19 | CC(C)[C@@H](NC(=O)OC(C)(C)C)C(=O)NCC1CCC(C(=O)N[C@@H](Cc2ccccc2)C(=O)O)CC1 (some centres undefined) | 5.99% (inactive) | 
20 | O=C(c1ccc2c(c1)OCO2)N1CCN(C(=O)c2ccco2)CC1 | -1.13% (inactive) | 
21 | O=C(NNS(=O)(=O)c1ccc(F)cc1)c1cnccn1 | 13.9% (inactive) | 
22 | CCn1nc(C(=O)NNC(=O)C2CSC3(C)CCC(=O)N23)c2ccccc2c1=O (centres undefined) | 0.936% (inactive) | 
23 | C=C1O[C@@](CO)(n2cnc3c(N)ncnc32)[C@H](O)[C@@H]1O | 9.16% [at 92.5 µM] (inactive) | 
24 | C[C@H]1CCC(=O)N([C@H](CSc2ccccc2)Cc2ccccc2)CC1 | -13.2% (inactive) | 
25 | CC1CN(Cc2ccco2)C(=S)N(c2ccccc2)C1=O (centres undefined) | 0.62% (inactive) | 

Row | Structure (SMILES) | activity change, negative = growth inhibition | Potency
26 | CCOC(=O)c1c(NC(=O)c2cc(CC)on2)sc(C(C)=O)c1C | 13.3% (inactive) | 
27 | COC(=O)Cc1ccc(NC(=S)NCc2ccccc2)cc1 | -1.18% (inactive) | 
28 | Cc1ccc(/C=N/NC(=O)C(NC(=O)c2ccccc2)c2n[nH]c(=O)c3ccccc23)cc1 (centres undefined) | -11.4% (inactive) | 
29 | Clc1ccc(Cl)c(Oc2ccc(Oc3nc(Cl)ccc3Cl)cc2)n1 | -23.1% (inactive) | 
30 | Cc1ccc(C)c(S(=O)(=O)Nc2cc(C)on2)c1 | -2.88% (inactive) | 
31 | Cc1cc(C)c(CN2CCN(C(=O)Cn3ccc(NC(=O)OCc4ccccc4)nc3=O)CC2)c(C)c1 |  | 5.17 µM (active)
32 | Nc1ncc(-c2cc3ccccc3oc2=O)s1 | -16.5% (inactive) | 
33 | COc1cc(/C=C/C(=O)O)cc(S(=O)(=O)Nc2ccccc2C(=O)NCCc2ccccc2)c1OC | 9.8% (inactive) | 
34 | Cc1ccc(S(=O)(=O)N2CCCC2C(=O)OCc2nc3sc(C)c(C)c3c(=O)[nH]2)cc1 (centres undefined) | -12.6% (inactive) | 
35 | C=CCOc1ccc(/C=C/C(=O)OCC(=O)NC2CCCCCC2)cc1 | -3.73% (inactive) | 
36 | NC(=O)C1CCN(C(=O)COc2cccc3cccnc23)CC1 | -5.39% (inactive) | 
37 | O=C(O)c1ccc(S(=O)(=O)N2CCOCC2)o1 | 2.34% (inactive) | 
38 | COc1ccc(C(=O)n2nc(-c3ccc(C)cc3)nc2N)cc1OC |  | 13 µM (active)
39 | COc1cccc(CNn2cn[nH]c2=S)c1OCc1ccccc1 | 8.15% (inactive) | 
40 | NS(=O)(=O)c1ccc(N=Cc2ccc(Br)s2)cc1 | -6.56% (inactive) | 
41 | CC1=NNC(=O)C1Cc1c(Cl)cccc1Cl (centres undefined) | 7.71% (inactive) | 
42 | CCOC(=O)c1nc(Nc2ccc(C(=O)OC)cc2)c2ccccc2n1 |  | 7.31 µM (active) and 16.4 µM (active)
43 | CCOc1ccc(C(CC(=O)O)n2cnnn2)cc1OC (centres undefined) | 1.9% (inactive) | 
44 | CCOc1ccc(S(=O)(=O)NCc2ccc3c(c2)OCO3)cc1C | -0.545% (inactive) | 
45 | Cc1ccc(-n2c(-c3ccc(Cl)cc3)n[nH]c2=S)cc1 | -2.68% (inactive) | 
46 | COc1ccc(N=Nc2c(-c3ccc(OC)cc3)[nH]oc2=O)cc1 | -11.3% (inactive) | 
47 | Cc1ccc(C)c(NC(=O)COC(=O)Cn2c(C)csc2=O)c1 | -13.9% (inactive) | 
48 | FC(F)(F)c1ccc2c3n(nc2c1)CCN=C3c1ccc(Cl)cc1 | -26.9% (inactive) | 
49 | OC[C@H]1O[C@@H](c2nc(-c3nc(-c4ccc(F)cc4)no3)cs2)[C@H](O)[C@@H](O)[C@H]1O | -1.35% (inactive) | 
